In ChEMBL document CHEMBL4513216, “Probing the Open Global Health Chemical Diversity Library for Multistage-Active Starting Points for Next-Generation Antimalarials” (ACS Infect Dis, 2020) one finds INHIBITION data, which are given here for 53 compounds.

The structures appear in SMILES notation. In all, about 69,000 compounds went through this assay and about 8,600 (12%) showed an effect of 50% or more. Only a selection was taken, and strong results are over-represented in it overall.

This experiment has as its system Plasmodium berghei. Nature of the experiment: Screen against P. berghei liver stage (PbLuc), transformed with Luciferase, at 10uM. The note with it: tested at 10 uM. It counts as functional, HepG2.
`N#Cc1ccc(CN2CCCC3(Cc4ccccc4CNC3=O)C2)cc1` (stereo not drawn): the INHIBITION worked out at 43.3%.

As to `CN(Cc1cccnc1)CC1(O)CCCN(CC(C)(C)C)C1=O` (stereo not drawn), the INHIBITION was determined as 44.7%.

Consider `CCN(C(=O)c1cccc2c1OCO2)c1ccc(Br)cn1`, for which the INHIBITION is 2.65%.

In the case of `CC(Nc1cccc2c1OCCO2)C(=O)Nc1cccc(C#N)c1` (stereo not drawn), the INHIBITION was 8.12%.

Regarding `CCCNC(=O)N1CCC(c2nnc(Cn3cccn3)n2C2CC2)CC1`, the INHIBITION is -50.7%.

For `CCS(=O)(=O)N(C)CCCNC(=O)c1cc(Cl)cc2cccnc12`, the INHIBITION stood at 37.9%.

On to `Cc1ccc(NC(=O)c2nc3c(s2)CCCN3C(C)C)cn1`, for which the INHIBITION stood at 63.5%.

`NC(=O)c1cc(C2CCCN(C(=O)CCc3ccncc3)C2)n[nH]1` (stereo not drawn): the INHIBITION was -51.5%.

Regarding `Cc1cccc(C)c1NC(=O)c1cccc(CN2CCCC2C)c1` (stereo not drawn), the INHIBITION worked out at 41.5%.

Take `CC(NC(=O)c1cc(-c2cccc(Cl)c2)no1)C(=O)N1CCCC1` (stereo not drawn): the INHIBITION was determined as 86.9%.

For the compound `CCCNc1nnc(S(=O)(=O)CCOCC)s1`, the INHIBITION was 5.05%.

`CN1CCN(C(=O)[C@H]2C[C@@H]3CN(c4ncc(F)cn4)C[C@@H]3N2C)CC1`: the INHIBITION was -1.15%.

As for `CN(C)C(=O)N1CCc2c(nnn2C)C1COCC1CC1` (stereo not drawn), the INHIBITION was found to be 12.7%.

Consider `CC(C)NC(=O)Nc1ncc(-c2cccnc2)s1`, for which the INHIBITION is reported as -42.9%.

Take `CC1=CC[C@@H]2CN(C(=O)c3ccc(-c4nnn(C)n4)cc3)C[C@@H]2C1`: the INHIBITION worked out at 35.8%.

Regarding `Cc1cc(C)n(C2CN(CCC(=O)NCCc3ccccc3)C2)n1`, the INHIBITION is 36.3%.

On to `COc1ccc(-n2cc3nc(N4CCCC4)[nH]cc-3c2=O)cc1Cl`, for which the INHIBITION is listed as 30.8%.

On to `O=C(c1ccsc1)N1CCC(c2nnc(C3CC3)o2)CC1`, for which the INHIBITION is on record as 14.3%.

In the case of `Cc1ccc(-c2nc(CC(=O)NCC(C)N3CCOCC3)cs2)o1` (stereo not drawn), the INHIBITION is listed as 67.5%.

With `Cc1cc(CN2CCN(c3ccc4nncn4n3)CC2)no1`, the INHIBITION worked out at 26.5%.

For the compound `Cc1ccc(-c2cc(-c3c(C)nn(CCO)c3C)c(C#N)c(N)n2)cc1`, the INHIBITION is listed as 14.1%.

Consider `CN1C(=O)CC[C@@H]2[C@H]1CCN2S(=O)(=O)Cc1ccccc1`, for which the INHIBITION stood at 61.5%.

Consider `CCC(CC(=O)Nc1ccc2c(c1)CC(=O)N2)c1ccccc1` (stereo not drawn), for which the INHIBITION came to 49.1%.

As for `COCCc1ncc(CNC2(c3ccc(Cl)cc3Cl)CC2)cn1`, the INHIBITION came out at 34%.

For the compound `COc1cccc(CN(C)CCCn2cnc3c(N)ncnc32)c1`, the INHIBITION was 9.84%.

In the case of `CCOCC1c2c(cnn2CC2CC2)CCN1Cc1nccs1` (stereo not drawn), the INHIBITION was found to be 30.3%.

For the compound `O=C(NCc1ncc(-c2ccccc2)o1)NC1CCC(O)CC1` (stereo not drawn), the INHIBITION is 61.9%.

`CCSCCNC(=O)Nc1cc(C(=O)N2CCOCC2)ccc1Cl`: the INHIBITION is reported as 36.9%.

Turning to `CC1CN(C)c2ccccc2CN1C(=O)NCc1ccon1` (stereo not drawn), the INHIBITION was determined as 4.6%.

Consider `COc1cccc(CN(Cc2ccco2)Cc2[nH]cnc2C)c1`, for which the INHIBITION was 87.7%.

In the case of `CC(C)NC(=O)[C@H](C)NC(=O)N1CCN(c2ccc(Cl)cc2)CC1`, the INHIBITION is recorded as 38.1%.

Turning to `COc1ccc(CN2CCCCC2c2n[nH]cc2-c2cc(C)no2)cc1` (stereo not drawn), the INHIBITION was 34.1%.

Turning to `CC1CNC(=O)CCN1Cc1cc(O)c2cccc(F)c2n1` (stereo not drawn), the INHIBITION stood at 51.2%.

On to `CN(CC(O)COc1ccc(C(F)(F)F)cc1)C(=O)Nc1nncs1` (stereo not drawn), for which the INHIBITION is on record as -0.87%.

Consider `NC(=O)CN1CCc2c(Br)ccc(F)c2C1`, for which the INHIBITION is given as -15%.

Consider `O=C(NCC1CC1)[C@@H]1CC[C@@H]2[C@@H](CCN2Cc2ccc(F)c(F)c2)O1`, for which the INHIBITION is 32.2%.

As to `Cc1ccn2c(F)c(C(=O)N3CCC4(CCCN(C)C4=O)C3)nc2c1` (stereo not drawn), the INHIBITION is listed as 3.69%.

With `CC(C)c1nnc2n1CCN(C(=O)c1ccnc(N(C)C)c1)C2`, the INHIBITION came to 42%.

`Cc1ccc(OCCCC(=O)Nc2nonc2C)cc1C`: the INHIBITION came out at 86.1%.

Consider `COC(=O)CC1CN(Cc2ccn(-c3ccc(F)cc3)n2)CCO1` (stereo not drawn), for which the INHIBITION came to 52.2%.

In the case of `CN(C)CCOCC1CN(Cc2cccc(F)c2)Cc2nccn2C1` (stereo not drawn), the INHIBITION came to 86.7%.

For the compound `CCc1nnc(Nc2cccc(C3CCN(CC4CC4)CC3)n2)s1`, the INHIBITION is 14.7%.

On to `O=C(Cc1ccc(F)c(Br)c1)NC1CCN(CC(F)F)CC1`, for which the INHIBITION is given as -60.4%.

As to `CCC(NC(=O)c1ccoc1)c1ccccc1OCC(=O)N1CCCC1` (stereo not drawn), the INHIBITION was 29.05%.

With `CN1C(=O)CC(c2cnn(C)c2)C12CCN(CC1CCOCC1)CC2` (stereo not drawn), the INHIBITION is on record as -9.74%.

For `CC(C)NC(=O)NCc1cc(-c2ccco2)n(CC(F)(F)F)n1`, the INHIBITION is reported as 20.4%.

Take `COc1c[nH]c(C(=O)N2CCN(c3cccc(Cl)c3)CC2)cc1=O`: the INHIBITION was 38.8%.

Turning to `CNC(=O)CN1CC[C@H]2CN(C(=O)c3cc[nH]n3)C[C@H]2C1`, the INHIBITION is reported as 41.1%.

Take `CCOCCC(=O)Nc1cc(C(N)=O)ccc1N1CCCC(C)C1` (stereo not drawn): the INHIBITION amounted to 73%.

With `O=C(c1cccc2c1OCCO2)N1CCCC1c1noc(C2CC2)n1` (stereo not drawn), the INHIBITION is recorded as 2.3%.

Regarding `Cc1ccc(CN(C(=O)NC2CCS(=O)(=O)C2)C2CC2)o1` (stereo not drawn), the INHIBITION was 2.79%.

`CC(=O)N(Cc1ncc(C)o1)C1CCN(Cc2ccon2)C1` (stereo not drawn): the INHIBITION amounted to 3.73%.

As to `c1cncc(C2COC3(CCN(Cc4nccs4)CC3)C2)c1` (stereo not drawn), the INHIBITION is recorded as 36.2%.
